Whole data set: some 33,000 sequences, median “E-score (-0.5 to 0.5)” near -0.0014, cut for the highest 2% near 0.25. This excerpt belongs to a sample that is enriched for the highest values.
target: T1, Cad1 (UniProt P24813); assay: PBM E-score (8-mer binding enrichment) (E-score (-0.5 to 0.5)); higher = stronger / more preferred TF binding; conditions: protein concentration: 100 nM; construct: GST-full length
T1 sequence: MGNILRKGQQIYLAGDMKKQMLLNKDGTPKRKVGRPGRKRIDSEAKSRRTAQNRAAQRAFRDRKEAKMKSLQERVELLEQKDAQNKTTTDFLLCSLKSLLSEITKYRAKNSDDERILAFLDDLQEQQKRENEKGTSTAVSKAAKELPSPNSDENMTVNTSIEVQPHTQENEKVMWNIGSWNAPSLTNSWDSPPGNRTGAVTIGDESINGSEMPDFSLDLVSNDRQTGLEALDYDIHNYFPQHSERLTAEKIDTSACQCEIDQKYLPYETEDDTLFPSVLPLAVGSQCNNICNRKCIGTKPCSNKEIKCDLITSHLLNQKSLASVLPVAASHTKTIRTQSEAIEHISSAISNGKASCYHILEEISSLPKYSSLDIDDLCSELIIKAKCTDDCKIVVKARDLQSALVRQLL
Protocol: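 Universal 'all 10-mer' protein binding microarrays (Agilent AMADID 015681) probed with GST-tagged S. cerevisiae TFs (full-length or DBD) made by in vitro transcription/translation (PURExpress), about 100-200 nM. Bound TF was detected with fluorescent anti-GST. Each ungapped 8-mer (which stands for itself and its reverse complement) is scored by the PBM enrichment score (E-score), a modified Wilcoxon-Mann-Whitney statistic from -0.5 to +0.5, computed with the Universal PBM Analysis Suite. Scale: above 0.35 generally sequence-specific binding.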

| Sequence | PBM E-score |
| --- | --- |
| CTACTACA | 0.196 |
| CATTTATA | 0.021 |
| TAATCTCA | 0.0993 |
| CTCCGGAA | 0.00101 |
| GAATAATA | 0.221 |
| AAACCGCC | -0.0149 |
| ATAATCGA | 0.146 |
| GCTGAACC | -0.0931 |
| GATTACAC | 0.156 |
| ACGCAGAC | 0.0915 |
| AAGTGTTA | 0.0352 |
| TTACATAA | 0.438 |
| CCGACAAG | -0.0166 |
| GATTAGTA | 0.31 |
| AACACCAG | -0.0336 |
| AGCGGGCC | -0.0503 |
| AAAAAATT | 0.12 |
| CTCGCGGA | -0.155 |
| GTATAATA | 0.283 |
| CACGTCTG | 0.134 |
| AATCTCAT | 0.0796 |
| CAGTCTGA | 0.0314 |
| ATGACAAC | 0.183 |
| CGCGCTAA | 0.256 |
| GGTATCCA | 0.135 |

| Sequence | PBM E-score |
| --- | --- |
| CAGGTTAC | -0.0155 |
| AACCTTGA | 0.0727 |
| CTAACACC | -0.0338 |
| ACAACTAT | 0.0919 |
| CAGCGCGG | 0.112 |
| TCGCGTAA | 0.19 |
| ATGTTTCC | -0.00726 |
| GCGCGCTA | 0.326 |
| GTACTTCA | 0.251 |
| ATAATCTA | 0.185 |
| ACCGTGTA | 0.00454 |
| ACAGACCC | -0.211 |
| GTAGATCA | 0.0116 |
| AATTTTGG | 0.149 |
| CTTATTAA | 0.42 |
| AATTCGGG | 0.0637 |
| ACTCGAAA | -0.0505 |
| ATTAATAG | 0.275 |
| AATATTCG | 0.273 |
| ACGTAATG | 0.147 |
| CTGCCGCA | -0.0367 |
| ATTAATCA | 0.436 |
| ACAATTAA | 0.148 |
| ATTCCGGA | 0.254 |
| GCGTTAAC | 0.257 |

| Sequence | PBM E-score |
| --- | --- |
| GACTATCC | -0.0732 |
| ACTAGAAT | 0.0557 |
| CTCGCTGA | 0.0202 |
| CCGGAACA | 0.108 |
| ACGAAAAA | -0.045 |
| ATTGGCTC | 0.0265 |
| ATTGTGAA | 0.0555 |
| ATAATTCC | -0.00553 |
| ATAATTAT | 0.377 |
| CAACTTAA | 0.0842 |
| AGACGCAC | 0.0398 |
| ACTTACGG | 0.0069 |
| AATATTGG | 0.0135 |
| CCGCGCGA | 0.295 |
| ACAAATAC | 0.271 |
| TCGCAGAA | -0.192 |
| TGCATACA | 0.0433 |
| CCATCCAG | -0.0345 |
| GATTAAGA | 0.18 |
| AGACGTCA | -0.096 |
| CTTCACGC | 0.26 |
| CTCCATAC | -0.104 |
| ATTTCTCG | 0.332 |
| GACTAAGC | 0.228 |
| AGCTATCA | 0.118 |

| Sequence | PBM E-score |
| --- | --- |
| ACGGACTC | -0.0126 |
| CGCGATGC | -0.0576 |
| TAAGCTTA | 0.378 |
| CCTCTGCG | -0.147 |
| CATATTAA | 0.272 |
| AAAATTCG | 0.201 |
| AGGGTTGA | -0.0586 |
| AATTTATA | 0.241 |
| TACAGTAA | 0.0528 |
| AACAGGGC | 0.0552 |
| CCACACGC | 0.131 |
| GTTGACAA | 0.166 |
| CCAAAATA | 0.147 |
| AACAATAC | 0.135 |
| AATTATAG | 0.0146 |
| ATGTCAGC | 0.315 |
| GCTTAGTA | 0.344 |
| TTCGACAA | 0.0549 |
| CAACTGTG | -0.031 |
| ACACCAAA | 0.254 |
| CGATCCCA | -0.0615 |
| ACACAGCC | 0.0823 |
| GGCTTACA | 0.229 |
| CTGAGGGA | -0.0379 |
| AACGCTTC | -0.0949 |

| Sequence | PBM E-score |
| --- | --- |
| CTAAGATA | -0.0701 |
| ATTATCGA | 0.107 |
| ATTCATGA | 0.0482 |
| AATACTAA | 0.253 |
| AATTAAGT | 0.181 |
| ATACGTAC | -0.0354 |
| ACGCATGG | -0.215 |
| TATAATCA | 0.31 |
| GCGCGCGC | 0.417 |
| AGCGAAAA | -0.0296 |
| CCCTTGAC | -0.197 |
| ATGATTAA | 0.32 |
| AGCGCAAA | 0.189 |
| GGCGCGTA | -0.0178 |
| ATTACATG | 0.301 |
| AGCTGAAT | -0.00032 |
| GTCGGATA | 0.0779 |
| TCTTAACA | 0.0995 |
| ACCGTCTC | 0.138 |
| CCGGTCTC | -0.161 |
| CATATTAC | 0.225 |
| CCGTCGAC | -0.0671 |
| AGTCGCGA | 0.285 |
| CGCGGATC | 0.0644 |
| AATATAGT | 0.281 |

| Sequence | PBM E-score |
| --- | --- |
| AAGTCGAA | -0.0588 |
| TCATTAAA | 0.265 |
| CTGTCGGC | -0.107 |
| AGGGGACG | -0.189 |
| CTCGTAAA | 0.0173 |
| ATGTAATA | 0.334 |
| CAAGAGGG | -0.247 |
| TACTACTA | 0.157 |
| CAGCAATA | 0.188 |
| CAACATGA | 0.144 |
| AGCAGATC | 0.256 |
| CTAACGAA | 0.153 |
| AGATGGAG | -0.0255 |
| ATGCATTC | 0.196 |
| CTAATTAC | 0.199 |
| CGACTTAA | 0.0481 |
| CGAAGCTC | -0.231 |
| GGTGCTGA | -0.0741 |
| ATTATAAC | 0.0512 |
| ATATTTAG | 0.255 |
| AACTAATC | 0.179 |
| ATATCGTG | 0.164 |
| CCAACGCA | 0.0411 |
| TAGAGTCA | -0.321 |
| GCTAATGA | -0.0534 |

| Sequence | PBM E-score |
| --- | --- |
| AAGCCCAC | -0.0637 |
| ACAAACAA | 0.176 |
| GATATATA | 0.333 |
| TGATATAA | -0.0984 |
| ACATAAGC | 0.107 |
| AATTTCTG | 0.0718 |
| TCCGCGGA | 0.311 |
| GCACCAAA | -0.0001 |
| AAGTAATG | 0.0383 |
| GTTGGTAA | 0.19 |
| AAATTCCA | 0.308 |
| AGGCATTA | -0.16 |
| CGCTTCTC | -0.0668 |
| CACATATA | 0.0867 |
| CAGTAATA | 0.249 |
| GCCCATAC | -0.1 |
| ATTAGCAA | 0.304 |
| ATCCGCCA | 0.0883 |
| GTTATTTA | 0.153 |
| CCGAAGAA | 0.00754 |
| CTTAAGGA | 0.0352 |
| CCTTACTA | 0.211 |
| GACAAATA | 0.293 |
| CACGTTTC | -0.176 |
| AAGATAGA | 0.0137 |

| Sequence | PBM E-score |
| --- | --- |
| CGCTGACC | 0.117 |
| ATGATATA | -0.027 |
| CCCTGAAC | 0.229 |
| CAAACTAA | 0.258 |
| GACTAAGA | 0.0179 |
| CTGCATTA | 0.014 |
| ATCAGAGA | -0.0164 |
| GAGAGCCC | -0.458 |
| ATATTATG | 0.268 |
| ATTACAAA | 0.425 |
| GCACAAAA | 0.18 |
| AGGTAAAC | 0.105 |
| CGTCCGGA | 0.099 |
| AACAGCGC | 0.0746 |
| ACACAGAT | 0.0606 |
| CATAGCGA | 0.051 |
| GCGCGTCA | 0.0818 |
| ACGCACCC | -0.147 |
| ACTTACGA | 0.184 |
| GCTAATCA | 0.215 |
| ATTAACTA | -0.00319 |
| ATAATTTG | 0.278 |
| CGAAATCA | 0.306 |
| GGCCGTTA | 0.0668 |
| AATTACTG | 0.14 |

| Sequence | PBM E-score |
| --- | --- |
| CTCGGATA | 0.193 |
| GCTTCACA | -0.0729 |
| AATGTAAG | 0.264 |
| CGACTAAG | -0.00537 |
| AAACCGCA | -0.213 |
| ATAATTCG | 0.168 |
| ACCACACC | -0.169 |
| ATTGGTAA | 0.257 |
| ATATTATC | 0.096 |
| ACCAGATG | -0.0464 |
| CCAAATTA | 0.107 |
| ATTATTAC | 0.0832 |
| CTGAGTAA | 0.254 |
| ACATAATA | 0.178 |
| ATGGCCAA | -0.046 |
| CAGGATCA | -0.0245 |
| AATTGATC | -0.0161 |
| CCGTTAAC | 0.0965 |
| TGCGCTAA | 0.156 |
